From PubChem BioAssay (Tox21)
Records with an inconclusive call do not appear. The source made the active and inactive calls. Calls come from the whole dose curve; as a rule, active = well fitted inhibition curve with a large enough effect in the repeat runs; inconclusive = weak or mixed curves; inactive = no such curve, though single readings can be large or run the other way.

target: Estrogen receptor (Homo sapiens) (UniProt P03372); experiment: qHTS assay to identify small molecule antagonists of the estrogen receptor alpha (ER-alpha) signaling pathway using the BG1 cell line in the presence of 0.1 nM 17-beta-estradiol (AID 1259244); settings: VM7Luc4E2 (BG1) ERE-luciferase, antagonist mode, 0.1 nM E2, 22 h; series mostly up to 92.4 µM; activity change, negative = inhibition: at the top concentration; note: nearly all actives have a fitted effect of over 50% in size
Text: National Center for Advancing Translational Sciences [NCATS]
NIH Chemical Genomics Center [NCGC]
U.S. Environmental Protection Agency [EPA]
National Institutes of Environmental Health Sciences [NIEHS]
National Toxicology Program [NTP]
U.S. Food and Drug Administration [FDA]
Estrogen receptor (ER), a member of the nuclear hormone receptor plays an important role in development, metabolic homeostasis and reproduction. Two subtypes of ER, ER-alpha and ER-beta, have similar expression patterns with some uniqueness in both types. Endocrine disrupting chemicals (EDCs) and their interactions with steroid hormone receptors like ER causes disruption of normal endocrine function. Therefore, it is important to understand the effect of environmental chemicals in ER signaling pathway. For identifying ER antagonists, VM7Luc4E2 cell line was used to screen against Tox21 compound libraries.
VM7Luc4E2 cell line (provided by Denison MS, University of California) endogenously express full-length ER-alpha and is stably transfected with a plasmid containing four estrogen responsive elements (ERE) upstream of a luciferase reporter gene. The current screening for identification of ER-alpha inhibitors against Tox21 compound libraries used lower concentration (0.1 nM) of 17beta-Estradiol as a stimulator.
Tox21 Assay Protocol Summary:
VM7Luc4E2 cells were cultured in phenol red free assay medium containing 10% charcoal stripped FBS for 5 days prior to the assay. The cells were dispensed at 4,000 cells/well in 4 uL of assay medium into white wall/solid-bottom 1536-well plates (Corning Life Sciences, Corning, NY) using a Multidrop Combi (ThermoFisher Scientific, Waltham, MA) dispenser. After the assay plates were incubated at 37C and 5% CO2 for 24 hr, 23 nL of compounds dissolved in DMSO, positive controls or DMSO only was transferred to the assay plates by a Pintool station (Kalypsys, San Diego, CA). The transfer of compounds was followed by the addition of 1 uL of 0.1 nM (final concentration) agonist (17beta-Estradiol)/assay medium using a Flying Reagent Dispenser (FRD, Aurora Discovery, San Diego, CA). The plates were incubated at 37C and 5% CO2 for 22 hr. For luciferase reporter gene assay, 4 uL of ONE-Glo reagent (Promega Corporation, Madison, WI) was added to each well using the FRD and after 30 min incubation at room temperature luminescence intensity was measured using ViewLux plate reader (PerkinElmer, Shelton, CT).
% is set by controls: 0 for no effect and ±100 for the full control effect.

Chain of Estrogen receptor (Homo sapiens) (P03372 whole entry, looked up): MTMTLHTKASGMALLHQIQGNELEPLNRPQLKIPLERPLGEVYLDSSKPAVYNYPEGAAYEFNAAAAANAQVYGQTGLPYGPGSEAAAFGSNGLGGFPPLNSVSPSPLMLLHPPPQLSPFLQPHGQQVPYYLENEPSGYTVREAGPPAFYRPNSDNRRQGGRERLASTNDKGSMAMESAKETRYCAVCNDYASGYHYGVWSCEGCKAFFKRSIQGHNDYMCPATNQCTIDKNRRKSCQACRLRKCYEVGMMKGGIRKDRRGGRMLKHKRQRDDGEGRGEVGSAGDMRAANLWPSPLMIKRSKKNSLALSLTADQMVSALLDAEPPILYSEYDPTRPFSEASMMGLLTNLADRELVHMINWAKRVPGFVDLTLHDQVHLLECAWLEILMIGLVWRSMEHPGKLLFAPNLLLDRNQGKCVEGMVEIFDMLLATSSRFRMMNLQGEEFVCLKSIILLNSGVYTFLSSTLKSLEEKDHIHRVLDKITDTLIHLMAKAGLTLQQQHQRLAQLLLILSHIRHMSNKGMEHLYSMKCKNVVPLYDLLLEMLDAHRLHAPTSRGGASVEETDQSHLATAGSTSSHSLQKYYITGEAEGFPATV

Compound | activity change, negative = inhibition
Cc1cc2c(cc1CC(=O)c1sccc1S(=O)(=O)Nc1onc(C)c1Cl)OCO2 | 4.31% [at 42.5 µM] (inactive)
O=C(CCBr)N1CCN(C(=O)CCBr)CC1 | 3.63% [at 42.5 µM] (inactive)
CCCCCCCCCCCBr | -5.53% [at 42.5 µM] (inactive)
CCCCS | 17.2% (inactive)
COC(=O)N/N=C/c1c[n+]([O-])c2ccccc2[n+]1[O-] | 2.71% [at 42.5 µM] (inactive)
CC(C)(O)c1ccc(C(C)(C)O)cc1 | -4.21% (inactive)
COCc1nnc(-c2ccc[n+]([O-])c2)n1-c1c(Cl)c(Cl)cc2[nH]c(=O)c(=O)[nH]c12 | 13.5% (inactive)
N[C@H]1C(O)O[C@H](CO)[C@@H](O)[C@@H]1O (stereo not given in full) | 7.2% [at 42.5 µM] (inactive)
COCCCOc1cc(C[C@@H](C[C@H](N)[C@@H](O)C[C@H](C(=O)NCC(C)(C)C(N)=O)C(C)C)C(C)C)ccc1OC | -1.27% [at 42.5 µM] (inactive)
CCCCC(O)/C=C(C)/C=C/C=C/C(=O)N1CCCC1=O (stereo not given) | 5.1% [at 42.5 µM] (inactive)
COC(=O)c1ccc(C(=O)O)cc1 | 5.73% (inactive)
CCOC(=O)CC | 14.2% (inactive)
CC(C)C[P+](C)(CC(C)C)CC(C)C | 13.8% (inactive)
Cc1cc(C)c(C)c(C)c1 | 15.8% (inactive)
Cc1nc2ccc(Cl)cc2[nH]1 | 1.03% (inactive)
C[C@@H]1CCC[C@H](C)N1CCCC(O)(c1ccccc1)c1ccccn1 (stereo not given in full) | 4.81% [at 42.5 µM] (inactive)
C[n+]1ccccc1/C=N/O | 1.55% [at 42.5 µM] (inactive)
Cc1ccccc1OCC(=O)O | 1.98% (inactive)
CCOC(=O)c1ccc(N(C)C)cc1 | 49.3% (inactive)
CCCCC(CC)COC(=O)CC#N (stereo not given) | 6.06% (inactive)

Compound | activity change, negative = inhibition
CCOC(=O)[C@H](CCc1ccccc1)N[C@H]1CS[C@H](c2cccs2)CN(CC(=O)O)C1=O | -6.71% [at 42.5 µM] (inactive)
C=CCCCCCCCCCCCCCC | -1.96% [at 19 µM] (inactive)
C/C(Cl)=C/CCl | 0% (inactive)
NNC(=O)CCCCC(=O)NN | -7.96% (inactive)
C[C@@H]1NC(=O)[C@@H](N)CNC(=O)[C@H](C2CCNC(N)=N2)NC(=O)/C(=C/NC(N)=O)NC(=O)[C@H](CNC(=O)C[C@@H](N)CCCN)NC1=O (stereo not given in full) | 11.8% [at 0.349 µM] (inactive)
O=C(O)/C=C(\CC(=O)O)C(=O)O | 0.353% [at 42.5 µM] (inactive)
Cc1ccc(S(=O)(=O)NC(=O)NN2CC3CCCC3C2)cc1 (stereo not given) | 4.2% [at 42.5 µM] (inactive)
CCNC(=O)C(C)OC(=O)Nc1ccccc1 (stereo not given) | -3.29% (inactive)
CC(O)C(CO)C(C)O (stereo not given) | 4.07% (inactive)
CCc1ccc(CC)cc1 | 20% (inactive)
CCN(CC)CC | 0.731% (inactive)
C/C=C/C(=O)CCCC | 1.16% (inactive)
Clc1ccc2c(c1)Nc1ccccc1S2 | -0.657% [at 42.5 µM] (inactive)
CC(C)(C)C(=O)CCc1ccc(Cl)cc1 | -2.32% (inactive)
CCCc1ccc(O)c(OC)c1 | -4.62% (inactive)
CC(C)=CCC/C(C)=C\C#N | 5.69% (inactive)
CCC(C)(C)C | 17.1% (inactive)
CCCCCCCCCCCC(C)=O | 7.09% (inactive)
C[C@]12C=CC(=O)C=C1[C@@H](F)C[C@@H]1[C@@H]2[C@@H](O)C[C@@]2(C)[C@H]1CC[C@]2(O)C(=O)CO | 20.7% [at 42.5 µM] (inactive)
O=C(c1ccccc1)c1cccc(O)c1 | 4.08% (inactive)
